IL-2 act = activators of IL-2 | IL-2 activation reporter assay, cell-based qHTS; stimulated with anti-CD3/CD4/CD28 beads; in transgenic mouse T cells | activation, % (series mostly up to about 46 µM) | 0.065% of 360,000 active; in the data active = activation above about 50%; inconclusive = mostly about 30% to 49%; also: 0% is about no effect
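First, unstimulated transgenic mouse T cells were exposed to compound for 60 min. Next, anti-CD3/anti-CD4-coated beads with anti-CD28 were added. Finally, after 18 h at 37 degrees C, EGFP and DsRed were imaged.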
BRCA1 expr up = activators of BRCA1 expression. MCF7-BRCA1-FFLuc reporter, luminescence, 48 h; response scale: scaled: vehicle 0%, 10 µM genistein 100%. Potency, µM (series often up to 46.1 µM), inactives show at the top dose activation, most hits filed as activators. 1.1% of 380,000 active. AID 624202; also: potency is read from the fitted curve at half-maximal effect; nearly all actives have a fitted effect of over 80% in size
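48 h compound treatment of MCF7-BRCA1-FFLuc cells (phenol-red free MEM, 37 °C), then 15 min with luciferase substrate and luminescence imaging.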
Anesthetic bind = binds horse apoferritin like a general anesthetic. P02791. apoferritin/1-aminoanthracene competitive binding, fluorescence. Potency, µM (series often up to 77.5 µM), without a hit: at the top dose activity change, negative = displacement, usual class: inhibitors. 0.074% of 350,000 active. AID 485281; also: potency is read from the fitted curve at half-maximal effect; % is scaled to controls: 0 for no effect and ±100 for the full control effect; nearly all actives have a fitted effect of over 20% in size
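Horse-spleen apoferritin (10 uM) was mixed with 50% saturated 1-aminoanthracene in PBS, exposed to compounds for 10 min at room temperature, and read for fluorescence (ex 380 nm, em 535 nm). Competitive displacement was fitted with a four-parameter Hill equation.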
PKM2 act = activators of human pyruvate kinase M2. P14618. purified PKM2, Kinase-Glo ATP luminescence, activation; response scale: 0% is enzyme alone, no compound. Potency, µM (titrated, usually from 57.5 µM), without a hit: top-dose activation, actives largely listed as activators. 0.34% of 260,000 active. AID 1631; also: potency is read from the fitted curve at half-maximal effect; % is scaled to controls: 0 for no effect and ±100 for the full control effect; nearly all actives have a fitted effect of over 55% in size
Target sequence (P14618 whole entry, looked up): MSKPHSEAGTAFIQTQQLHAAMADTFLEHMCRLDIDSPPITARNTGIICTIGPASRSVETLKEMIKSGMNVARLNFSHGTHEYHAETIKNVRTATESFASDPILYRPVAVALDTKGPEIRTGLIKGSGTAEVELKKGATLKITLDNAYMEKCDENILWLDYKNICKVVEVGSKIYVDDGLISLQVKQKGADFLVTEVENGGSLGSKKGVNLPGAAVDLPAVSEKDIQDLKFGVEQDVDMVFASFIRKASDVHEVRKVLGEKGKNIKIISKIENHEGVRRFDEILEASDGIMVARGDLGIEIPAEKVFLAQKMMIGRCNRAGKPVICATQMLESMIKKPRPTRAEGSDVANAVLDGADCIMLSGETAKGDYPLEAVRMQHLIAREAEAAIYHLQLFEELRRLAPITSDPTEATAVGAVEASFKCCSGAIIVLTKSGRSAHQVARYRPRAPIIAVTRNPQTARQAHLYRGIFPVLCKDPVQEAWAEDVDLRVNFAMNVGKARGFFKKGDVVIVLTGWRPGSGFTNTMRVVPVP
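Purified hPK-M2 (>95%) run at intermediate activity with 0.1 mM ADP and 0.5 mM PEP in 50 mM imidazole pH 7.2, KCl, MgCl2; 1 h room temperature. ATP formed read by Kinase-Glo luminescence; normalized to uninhibited and no-enzyme controls.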
Integrin act MD = activates integrin-mediated alleviation for muscular dystrophy; alpha7betagal myoblasts, beta-gal FDG fluorescence, 48 h; Potency, µM (series often up to 38.3 µM), inactives show at the top dose activation, most hits filed as activators; 0.064% of 350,000 active; AID 624291;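 also: potency is read from the fitted curve at half-maximal effect; 100% = response of the positive control SU9516; nearly all actives have a fitted effect of over 60% in size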
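Alpha7betagal+/- myoblasts (passage 13) were plated 16-24 hr, then exposed to compounds (1:260 dilution of DMSO stock) for 48 hours at 37C. After MPER lysis, β-galactosidase reporter activity was read as FDG fluorescence (ex 480/em 540) after 30 minutes.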
HeLa tox = reduces HeLa cell viability in PKM2 activator counter-screen. shares compounds with PKM2 act. activity change, negative = cytotoxicity, % at 57.5 µM. HeLa viability, CellTiter-Glo ATP luminescence, 24 h. 230 tested, under 10 active. AID 1898; also: % of control where 0% means no effect
* marks the source's active call; other numbers are inactive results; ? = inconclusive; / = no result given; [ ] = remark or other dose. Hits are enriched below; roughly 1.3% of the tested compounds scored in any of these assays. Unless noted, calls follow the shape of the dose curve; as a rule, active = well fitted curve in the direction sought with a large enough effect; inconclusive = small, poorly fitted or top-dose-only effect, or another doubt; inactive = no such curve, though single readings can be large; an effect the other way counts as inactive or inconclusive.

SMILES	IL-2 act	BRCA1 expr up	Anesthetic bind	PKM2 act	Integrin act MD	HeLa tox
C=C(C)CNC(=O)CCc1nnc(C2(c3ccc(Cl)cc3)CCC2)o1	-3.1	29.5%	-7.0%	-5.6%	5.3%	/
Cc1cc(C)n(CC(C)NC(=O)c2cc(COc3ccc(F)c(F)c3)on2)n1 (stereo not given)	-0.3	92.0%	-23.4%	0.6%	9.4%	/
C=C1NN(Cc2ccccc2)C(=O)N1c1ccc(OCc2ccccc2)cc1	/	83.2%	/	/	/	/
O=C(C[n+]1csc2ccccc21)c1ccc(I)cc1	/	-19.9%	/	/	/	/
COc1cc2c(c(OC)c1OC)-c1c(cc3c(c1OC)OCO3)CC(C)C(C)(O)C2OC(=O)c1ccccc1 (stereo not given)	/	/	-8.3%	/	/	/
CC(C)(C)N1C(=O)[C@H]2[C@H]3[C@H](O)[C@H](O)C/C(=N/OCc4ccccc4)[C@@H]3CC[C@@H]2C1=O	/	/	-3.3%[15.3 µM]	/	/	/
c1ccc(CCCCc2ccncc2)cc1	-0.8	12.3%	/	/	9.2%	/
Cc1ccc(S(=O)(=O)c2nnn3c2nc(NC(C)C)c2sccc23)cc1	/	/	-11.5%	/	/	/
Cc1ccc(NC(=O)c2cnccn2)cc1C	-0.9	7.94µM*	-9.0%	-21.7%	4.8%	/
O=C(c1ccc(OCC2CCCO2)cc1)N1CCN(c2ccccc2)CC1 (stereo not given)	-2.0	0.4%	-23.6%	-2.7%	-4.6%	/
O=C(NCCC1=CCCCC1)c1ccc([N+](=O)[O-])cc1	-0.3	?	-1.4%	-17.7%	10.2%	/
Nc1nc(COc2ccc(Cl)cc2)cs1	-1.6	?	?	3.4%	-38.5%	/
Cc1cc(NC(=O)CSc2nc3c(cc2C#N)CCCC3)no1	-2.1	-5.9%	-6.6%	?	6.1%	/
Cc1ccccc1OCC(=O)Nc1ccc2c(c1)Cc1ccccc1-2	-2.3	?	-11.0%	6.3%	31.2%	/
COc1cc(/C=N/Nc2snc(SC)c2C#N)cc(OC)c1OC	0.5	-58.5%	-10.0%	-0.4%	-9.2%	/
O=C(Cn1nnc(-c2ccccc2)n1)N1CCN(S(=O)(=O)c2ccc(Cl)cc2)CC1	-3.0	-0.8%	0.0%	2.51µM*	0.2%	3.1
O=S(=O)(c1ccc2c(c1)OCCO2)N1CCCN(S(=O)(=O)c2c(F)cccc2F)CC1	-0.4	-9.6%	/	/	/	-13.3
COc1ccc(N2CCN(C(=O)CCn3cnc4onc(-c5ccc(F)cc5)c4c3=O)CC2)cc1	/	/	54.7%	/	/	/
Cc1cc2c(s1)c1cnn(Cc3ccc(F)cc3F)c(=O)c1n2C	/	/	/	/	/	4.6
COc1ccc(-c2nn(-c3ccccc3)cc2C#N)cc1	3.6	3.98µM*	-2.4%	-1.2%	26.6%	/
CCC(=O)N1c2ccccc2CC1C(=O)NCCN1CCN(c2cccc(C(F)(F)F)c2)CC1 (stereo not given)	/	/	-13.6%	/	/	/
CN1/C(=C\C(=O)c2cccc([N+](=O)[O-])c2)Sc2ccccc21	0.5	2.24µM*	3.2%	9.8%	-5.9%	/
CC(=O)Nc1ccc(SCC(c2ccccc2)N2CCN(C)CCC2=O)cc1 (stereo not given)	/	/	1.5%	/	/	/
Cc1nn(CCOc2ccccc2)c(=O)n1-c1cccc(F)c1	-1.9	58.5%	-15.0%	3.4%	5.6%	/
CCc1cccc2c(-c3ccccc3)nc(SCC(=O)Nc3ccc(OC)cc3)nc12	/	/	-17.0%	/	/	/
CN(C)c1ccc(/C=C/c2cc[n+](C)c3ccc4ccccc4c23)cc1	/	-2.3%	/	/	/	/
O=C(NCCCN1CCCCC1)c1ccc2c(c1)ncn2C1CCCC1	-2.7	-0.3%	0.5%	/	-5.4%	/
CN(Cc1ccccc1)c1nc(-c2ccc(F)cc2)cc(C(F)(F)F)n1	/	-5.1%	14.6%	/	/	/

Screening results as filed in PubChem BioAssay.
